# SMN2 splice enh: qHTS Assay for Enhancers of SMN2 Splice Variant Expression; HEK293 SMN2-luciferase splicing reporter, luminescence, 30-36 h; Potency, µM (doses to about 46.1 µM), for the others: top-dose activity change, positive = activation, most hits filed as activators; 2.8% of 210,000 active; AID 1458, 2008; also: % of control where 0% means no effect; nearly all actives have a fitted effect of over 55% in size
#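 HEK293 cells carry an SMN2 […]–luciferase reporter in which exon 7 inclusion puts luciferase in frame. Cells were plated 10-12 h before compound addition, then incubated 30-36 h at 37C. ONE-Glo luminescence was read; sodium butyrate at 4.5 mM final served as control.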
# NPC1 promoter act: qHTS Assay for NPC1 Promoter Activators | Huh7 NPC1 promoter luciferase reporter, 24 h | Potency, µM (titrated, usually from 9.22 µM), inactives show top-dose activation, hits mostly activators | 2.4% of 320,000 active | AID 485313, 2010; also: % of control where 0% means no effect; nearly all actives have a fitted effect of over 60% in size
#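 Luminescence from an NPC1 promoter-driven luciferase reporter in stably transfected Huh7 cells was measured after 24 h compound treatment at 37 °C, followed by 10 min ambient incubation with luciferase detection reagent.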
# ELG1 genotoxic: qHTS screen for small molecules that induce genotoxicity in human embryonic kidney (HEK293T) cells expressing luciferase-tagged ELG1; HEK293T ELG1-luciferase reporter, luminescence, 16 h; Potency, µM (series often up to 46 µM), inactives show at the top dose activity change, positive = activation, actives largely listed as activators; 1.3% of 330,000 active; AID 504466, 2011; also: % of control where 0% means no effect; nearly all actives have a fitted effect of over 60% in size
#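 After overnight (16 hr) compound treatment at 37 °C, ELG1-luciferase HEK293T cells were lysed with ONE-Glo; luminescence quantified 30 min later at room temperature.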
# Rab9 prom act: qHTS Assay for Rab9 Promoter Activators. AID 485297, 2010. 2.8% of 320,000 active. Potency, µM (top dose mostly 9.22 µM), for inactives: top-dose activation, negative = inhibition, most hits filed as activators. Huh7 Rab9 promoter-luciferase reporter, luminescence, 24 h; also: % of control where 0% means no effect; nearly all actives have a fitted effect of over 60% in size
#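 Luminescence read-out: Huh7 cells stably expressing Rab9-luciferase, treated 24 h with compound at 37 °C, then lysed with luciferase reagent for 10 min at ambient before reading.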
# FLuc counter: qHTS profiling assay for firefly luciferase inhibitor/activator using purifed enzyme and Km concentrations of substrates (counterscreen for miR-21 project); Luciferin 4-monooxygenase (Photinus pyralis), P08659; purified FLuc, Km substrates, luminescence inhibition; 6.9% of 360,000 active; Potency, µM (doses to about 57.5 µM), for the others: top-dose activity change, negative = inhibition, hits mostly inhibitors;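 also: plate controls were vehicle for no effect and reference inhibitor for full effect; nearly all actives have a fitted effect of over 55% in size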
# Target sequence (P08659 whole entry, looked up): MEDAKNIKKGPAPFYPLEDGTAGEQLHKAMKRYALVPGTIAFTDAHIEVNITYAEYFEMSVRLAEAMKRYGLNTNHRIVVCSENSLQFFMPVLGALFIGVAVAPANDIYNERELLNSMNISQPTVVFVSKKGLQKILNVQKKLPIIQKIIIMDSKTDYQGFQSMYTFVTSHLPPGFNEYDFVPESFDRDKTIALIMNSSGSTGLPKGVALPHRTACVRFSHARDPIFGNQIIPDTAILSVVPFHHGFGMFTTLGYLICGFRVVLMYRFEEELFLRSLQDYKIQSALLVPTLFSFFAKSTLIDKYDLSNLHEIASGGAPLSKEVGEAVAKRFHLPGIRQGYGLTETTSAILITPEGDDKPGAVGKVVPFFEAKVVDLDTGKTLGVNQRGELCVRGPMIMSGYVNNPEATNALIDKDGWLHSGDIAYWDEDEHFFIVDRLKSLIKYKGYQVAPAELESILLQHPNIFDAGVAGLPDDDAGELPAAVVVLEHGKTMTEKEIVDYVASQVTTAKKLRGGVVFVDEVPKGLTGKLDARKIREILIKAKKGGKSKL
#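 Biochemical qHTS of compounds, final roughly 60 µM downward over six points, against 10 nM purified firefly luciferase using Km concentrations of substrates (10 uM D-luciferin, 10 uM ATP) in Tris acetate pH 7.5 buffer; luminescence output.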
# * = called active by the depositor; ? = inconclusive; nt = no result given; [ ] = another dose, or the depositor's remark. Hits are enriched below; roughly 7.5% of the tested compounds scored in any of these assays. Calls follow the shape of the dose curve; as a rule, active = well fitted curve in the direction sought with a large enough effect; inconclusive = small, poorly fitted or top-dose-only effect, or another doubt; inactive = no such curve, though single readings can be large; an effect the other way counts as inactive or inconclusive. Potency is read from the fitted curve at half-maximal effect.
SMILES,SMN2 splice enh,NPC1 promoter act,ELG1 genotoxic,Rab9 prom act,FLuc counter
COc1ccccc1C(=O)NC(=O)Nc1cccc(Cl)c1,nt,?,?,4µM*,2.7µM*
CCOC(=O)CSc1nc2sc3c(c2c(=O)n1-c1ccccc1)CCC(C(C)(C)C)C3 (configuration not stated),6%,nt,nt,nt,4%
O=C(COc1ccc(Cl)cc1Br)NC1CC1,nt,?,10%,28%,13µM*
Cc1nc2nc(NC(=O)c3ccco3)nn2c(C)c1Cl,nt,3.5µM*,18µM*,3.2µM*,?
O=S(=O)(c1ccc(Cl)nc1)N1CCCCC1,nt,2%,2%,-4%,-2%
O=C(Nc1ccc2c(c1)OCO2)Nc1ccc2c(c1)OCO2,7.9µM*,1.4µM*,?,1.8µM*,?
C=C[C@H]1CCC=C2C(=O)CCC[C@@H]21,2%,nt,nt,nt,nt
Cc1ccc(-c2nc(-c3ccccn3)no2)cc1[N+](=O)[O-],nt,0.32µM*,2.1µM*,0.32µM*,1.5µM*
Cc1ccc(C)c(CSc2nc(-c3ccccc3F)nc3c2Cc2c(CO)cnc(C)c2O3)c1,nt,nt,nt,nt,-1%
CC(=O)N(OCc1ccccc1)[C@@H]1c2cc(C#N)ccc2OC(C)(C)[C@H]1O,-15%,nt,nt,nt,nt
CCn1c2ccccc2c2nc3cc(C(=O)O)ccc3nc21,-57%,13%,?,30%,19µM*
CCCc1[nH]n(-c2nc3ccccc3s2)c(=O)c1C=NCCN1CCOCC1,41%,18%,?,16%,17µM*
Cc1cc(C)nc(SCc2csc(-c3ccccc3)n2)n1,5µM*,2.5µM*,4.6µM*,1.4µM*,3.4µM*
CCOC(=O)N1CCc2c(sc3c2c(=O)n(-c2ccc(CC)cc2)c(=O)n3Cc2ccc(F)cc2Cl)C1,-15%,nt,nt,nt,2%
C/C(=N\OC(=O)c1ccc(Cl)c(Cl)c1)c1sc(C)nc1C,-10%,-1%,1%,-2%,5.4µM*
Cc1nn(-c2ccccc2)c(Cl)c1/C=N/NC(=O)c1[nH]ncc1Br,nt,0.32µM*,1.5µM*,0.4µM*,0.6µM*
COc1ccc(-n2c(SCC(=O)N3CCOCC3)nc3ccccc3c2=O)cc1,nt,3%,6%,1%,0%
CC(C)CCNC(=O)C1CCCN(S(=O)(=O)c2ccc3c(c2)CC(C)N3C(=O)C2CC2)C1 (configuration not stated),nt,0%,-2%,1%,5%
C1COC1,-4%,nt,nt,nt,nt
C/C(=N\NC(=O)c1c(Cl)c(C)nn1C)c1cccc(NC(=O)COc2ccccc2)c1,nt,10%,-8%,10%,-1%
CCc1ccc(N(CC(=O)NC(C)C)C(=O)CCC(=O)Nc2nccs2)cc1,nt,0%,4%,-4%[1.84 µM],0%
N#C/C(=C/c1ccc(-c2cc(C(=O)O)cc(C(=O)O)c2)o1)c1nc2ccccc2s1,13%,-2%,-3%,-3%,2.1µM*
COc1ccc(/C=N/Nc2ncc(Br)cn2)c(OC)c1,22µM*,9%,7.3µM*,?,2.7µM*
CCCCN(C(=O)C1CC(=O)N(c2ccc(C)cc2)C1)c1c(N)n(CCC)c(=O)[nH]c1=O (configuration not stated),nt,0%,1%,2%,-2%
C/C(=N\Nc1nc(C)cc(-c2ccccc2)n1)c1ccc(O)cc1,nt,13%,-3%,-31%,4.3µM*
SMILES,SMN2 splice enh,NPC1 promoter act,ELG1 genotoxic,Rab9 prom act,FLuc counter
CCOC(=O)c1c(N)sc(C(=O)Nc2ccc3c(c2)OCO3)c1C,-43%,0.32µM*,0.37µM*,0.1µM*,0.43µM*
COc1cccc(C(=O)OCC(=O)c2ccc(Br)s2)c1,nt,3%,1%,0%,7.6µM*
CCN(CC)S(=O)(=O)c1ccc2c(c1)N(CC(=O)Nc1cccnc1Cl)C(=O)CO2,3%,-4%,5%,3%,3%
Cc1ccc(OCC(=O)N2CCC(C)CC2)c([N+](=O)[O-])n1,nt,1%,0%,1%,5%
O=[N+]([O-])c1ccc2nc(N3CCCC3)sc2c1,nt,3.2µM*,?,3.5µM*,11µM*
Cc1ccc(C(=O)c2oc3ccccc3c2NC(=O)Cc2coc3cc(C)ccc23)cc1,-4%,nt,nt,nt,-1%
CC(=O)Nc1cccc(NC(=O)c2cccc3cccnc23)c1,nt,-1%,-4%,23%,13µM*
COc1cc(CO)ccc1OCC(=O)N1CCc2ccccc21,nt,16%,15%,26%,-6%
COc1cccc2cc(-c3nc(-c4cccs4)no3)c(=O)oc12,-8%,nt,nt,nt,0.076µM*
